ChEMBL document CHEMBL1201862, “PubChem BioAssay data set” (2004)

target: Huntingtin (Homo sapiens) (UniProt P42858); assay: Quantitative High-Throughput Multiplex Assay to Identify Dual Action Probes in a Cell Model of Huntington: Summary. [Related pubchem assays (depositor defined):AID1471, AID1688, AID2669, AID2672, AID2673, AID2713]; type: functional
Sequence (P42858 whole entry): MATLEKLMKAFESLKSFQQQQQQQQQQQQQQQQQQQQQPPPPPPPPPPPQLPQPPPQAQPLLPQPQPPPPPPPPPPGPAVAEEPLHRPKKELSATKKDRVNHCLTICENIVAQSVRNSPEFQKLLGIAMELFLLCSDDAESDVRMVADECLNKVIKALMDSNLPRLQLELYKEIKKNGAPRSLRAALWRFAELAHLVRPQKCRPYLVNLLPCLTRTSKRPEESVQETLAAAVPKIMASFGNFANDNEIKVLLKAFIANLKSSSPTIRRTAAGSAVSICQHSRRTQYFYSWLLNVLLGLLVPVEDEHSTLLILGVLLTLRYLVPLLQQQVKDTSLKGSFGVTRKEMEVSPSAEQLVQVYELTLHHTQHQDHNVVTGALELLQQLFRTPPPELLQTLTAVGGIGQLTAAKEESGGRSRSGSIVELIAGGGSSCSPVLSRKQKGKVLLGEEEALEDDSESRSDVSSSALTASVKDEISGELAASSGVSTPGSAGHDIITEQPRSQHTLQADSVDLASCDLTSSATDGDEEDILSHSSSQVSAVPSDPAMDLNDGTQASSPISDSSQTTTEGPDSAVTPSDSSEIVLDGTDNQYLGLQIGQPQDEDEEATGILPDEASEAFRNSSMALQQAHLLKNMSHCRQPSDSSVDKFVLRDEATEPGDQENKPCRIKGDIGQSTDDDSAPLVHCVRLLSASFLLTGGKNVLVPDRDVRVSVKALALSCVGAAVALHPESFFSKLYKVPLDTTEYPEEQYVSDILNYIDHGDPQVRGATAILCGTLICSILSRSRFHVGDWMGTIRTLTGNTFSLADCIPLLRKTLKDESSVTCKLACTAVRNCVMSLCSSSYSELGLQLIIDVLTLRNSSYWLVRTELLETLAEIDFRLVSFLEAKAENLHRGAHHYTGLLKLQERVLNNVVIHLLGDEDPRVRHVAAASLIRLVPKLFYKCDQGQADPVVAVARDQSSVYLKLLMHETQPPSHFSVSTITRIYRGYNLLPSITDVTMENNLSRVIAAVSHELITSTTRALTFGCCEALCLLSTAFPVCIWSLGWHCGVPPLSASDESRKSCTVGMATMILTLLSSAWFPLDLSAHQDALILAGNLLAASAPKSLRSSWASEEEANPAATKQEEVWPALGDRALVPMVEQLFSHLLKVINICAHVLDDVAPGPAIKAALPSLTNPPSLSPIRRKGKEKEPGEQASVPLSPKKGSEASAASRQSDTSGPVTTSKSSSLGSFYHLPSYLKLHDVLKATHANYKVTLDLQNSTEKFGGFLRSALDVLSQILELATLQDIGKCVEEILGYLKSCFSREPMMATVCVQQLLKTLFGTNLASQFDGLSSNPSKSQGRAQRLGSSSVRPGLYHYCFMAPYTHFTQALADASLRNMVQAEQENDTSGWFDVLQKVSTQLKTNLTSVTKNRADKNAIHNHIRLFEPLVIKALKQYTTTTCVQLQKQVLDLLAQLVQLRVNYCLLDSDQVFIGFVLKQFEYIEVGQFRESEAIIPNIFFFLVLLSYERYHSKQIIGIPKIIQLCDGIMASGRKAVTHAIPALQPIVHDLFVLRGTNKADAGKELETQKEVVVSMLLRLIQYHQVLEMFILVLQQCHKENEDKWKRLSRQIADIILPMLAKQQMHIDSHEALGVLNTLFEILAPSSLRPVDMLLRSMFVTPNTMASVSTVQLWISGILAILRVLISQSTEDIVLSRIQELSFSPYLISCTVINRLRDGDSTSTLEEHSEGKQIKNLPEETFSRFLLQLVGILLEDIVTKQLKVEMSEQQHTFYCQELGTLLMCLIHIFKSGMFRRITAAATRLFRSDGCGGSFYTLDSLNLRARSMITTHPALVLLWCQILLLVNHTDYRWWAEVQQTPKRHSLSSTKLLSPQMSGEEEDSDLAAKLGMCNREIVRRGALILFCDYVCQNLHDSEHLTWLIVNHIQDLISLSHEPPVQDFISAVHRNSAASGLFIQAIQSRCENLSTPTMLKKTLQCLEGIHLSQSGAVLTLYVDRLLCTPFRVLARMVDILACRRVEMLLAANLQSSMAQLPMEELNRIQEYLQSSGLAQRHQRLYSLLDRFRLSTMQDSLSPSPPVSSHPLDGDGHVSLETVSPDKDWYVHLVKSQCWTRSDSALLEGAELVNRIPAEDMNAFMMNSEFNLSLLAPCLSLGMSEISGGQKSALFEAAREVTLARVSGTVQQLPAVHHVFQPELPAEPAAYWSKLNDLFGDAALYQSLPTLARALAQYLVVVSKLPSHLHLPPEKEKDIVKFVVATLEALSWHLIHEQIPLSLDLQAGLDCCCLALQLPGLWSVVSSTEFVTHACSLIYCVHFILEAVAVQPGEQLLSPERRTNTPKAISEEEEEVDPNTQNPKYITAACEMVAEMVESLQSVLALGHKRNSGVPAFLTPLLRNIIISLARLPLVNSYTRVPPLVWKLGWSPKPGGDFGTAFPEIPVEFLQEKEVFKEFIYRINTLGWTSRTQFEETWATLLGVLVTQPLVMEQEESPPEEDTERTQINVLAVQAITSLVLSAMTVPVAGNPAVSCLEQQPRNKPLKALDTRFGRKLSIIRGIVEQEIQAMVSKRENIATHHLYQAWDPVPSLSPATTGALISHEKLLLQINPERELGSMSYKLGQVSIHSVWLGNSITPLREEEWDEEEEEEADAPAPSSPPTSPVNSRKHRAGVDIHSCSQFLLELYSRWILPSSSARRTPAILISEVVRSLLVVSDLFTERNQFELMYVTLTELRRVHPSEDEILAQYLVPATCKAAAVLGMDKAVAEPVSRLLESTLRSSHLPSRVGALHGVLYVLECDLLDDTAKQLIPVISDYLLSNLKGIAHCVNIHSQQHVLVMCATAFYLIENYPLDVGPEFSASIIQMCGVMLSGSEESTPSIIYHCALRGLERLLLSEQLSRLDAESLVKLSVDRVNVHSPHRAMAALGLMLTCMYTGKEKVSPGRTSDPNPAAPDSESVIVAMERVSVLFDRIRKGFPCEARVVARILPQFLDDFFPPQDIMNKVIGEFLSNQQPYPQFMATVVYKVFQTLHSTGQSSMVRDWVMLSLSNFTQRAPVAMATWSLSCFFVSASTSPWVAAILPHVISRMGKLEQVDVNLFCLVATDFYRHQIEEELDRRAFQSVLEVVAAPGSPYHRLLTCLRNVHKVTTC

Which Potency does the source give for `Cn1nnnc1Sc1ncnc2scc(-c3ccccc3C(F)(F)F)c12` here?
The Potency was 25.1 µM (active).

`COc1ccccc1-c1csc2ncnc(Sc3nnnn3C)c12` was tested. Which Potency did it give?
Its Potency is 79.4 µM (active).

With `Cn1nnnc1Sc1ncnc2scc(-c3ccccc3)c12` as the molecule, how does the Potency read?
Its Potency is 8.68 µM.

`COc1ccc(-c2csc3ncnc(Sc4nnnn4C)c23)cc1` was tested. Which Potency did it give?
The Potency was 12.6 µM (active).

With `Cn1nnnc1Sc1ncnc2scc(-c3cccc(F)c3)c12` as the molecule, how does the Potency read?
The Potency was 7.94 µM (active).

`Cn1nnnc1Sc1ncnc2scc(-c3ccccc3F)c12` was tested. Which Potency did it give?
Its Potency is 12.6 µM (active).

`Cc1ccccc1-c1csc2ncnc(Sc3nnnn3C)c12` was tested. Which Potency did it give?
Its Potency is 63.1 µM (active).

How did the Potency turn out when `Cn1nnnc1Sc1ncnc2scc(-c3ccc(Cl)cc3)c12` was run?
The Potency was 15.8 µM (active).

For `Cc1ccc(-c2csc3ncnc(Sc4nnnn4C)c23)cc1`, which Potency is on record?
Its Potency is 15.8 µM (active).

For `COc1cccc(-c2csc3ncnc(Sc4nnnn4C)c23)c1`, which Potency is on record?
The Potency was 7.94 µM (active).

With `Cc1cccc(-c2csc3ncnc(Sc4nnnn4C)c23)c1` as the molecule, how does the Potency read?
The Potency was 15.8 µM (active).
